In this assay the target is Left-right determination factor 2 (Homo sapiens) (UniProt O00292). The assay can be described thus: small molecules binding LEFTY2 protein – biochemical, small-molecule microarray, 635 nm fluorescence scan, primary screen (AID 1110). The following applies: higher = more signal.
Sequence of Left-right determination factor 2 (Homo sapiens) (O00292 whole entry, looked up): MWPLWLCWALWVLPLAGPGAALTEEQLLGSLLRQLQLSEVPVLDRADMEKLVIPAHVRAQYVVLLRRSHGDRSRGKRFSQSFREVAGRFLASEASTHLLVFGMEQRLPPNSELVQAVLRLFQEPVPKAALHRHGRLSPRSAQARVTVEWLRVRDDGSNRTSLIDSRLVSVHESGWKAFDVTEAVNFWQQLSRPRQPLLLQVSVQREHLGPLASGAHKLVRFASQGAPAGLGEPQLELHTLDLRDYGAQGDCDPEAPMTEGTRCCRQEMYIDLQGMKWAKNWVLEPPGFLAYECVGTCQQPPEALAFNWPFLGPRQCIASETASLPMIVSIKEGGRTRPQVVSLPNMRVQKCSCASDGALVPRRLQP
The compound `COC(=O)[C@@]1(Cc2ccccc2)[C@H]2c3cc(C(=O)N4CCCC4)[nH]c3C[C@H]2CN1C(=O)c1ccccc1` displayed a composite z-score of -0.632.

As for `O=C(O)[C@H](Cc1ccccc1)n1cc(-c2ccccn2)nn1`, the composite z-score was -0.0097. With `O=C1O[C@@H](c2ccccc2)[C@@H](c2ccccc2)N2[C@@H](c3ccccc3OCCO)[C@]3(C(=O)Nc4ccc(C#CCCO)cc43)[C@@H](C(=O)N3CCN(c4ncccn4)CC3)[C@H]12` the figure was -0.0407. With `COc1ccc([Si](C)(C)[C@@H]2[C@@H](CCO)O[C@]3(C(=O)N(Cc4cccc(N5C(=O)c6ccccc6Oc6ccccc65)c4)c4ccccc43)[C@H]2C)cc1` the figure was -0.704; with `CN(C)CCCN1C(=O)[C@@]2(c3ccc([N+](=O)[O-])cc3)CC(=O)N(CC34CC5CC(CC(C5)C3)C4)[C@@H]2c2ccc(CO)cc21`, -0.741. With `C[C@]12C(=O)N(CCCCCCO)[C@@H]3C(=O)N(c4ccc(Cl)cc4)CC=CC31O[C@@H]1/C=C\CCCOC(=O)C12` (some centres not stated), the composite z-score is -1. Consider `CC1CC/C=C\[C@H]2OC34C=CCN(c5ccc6ccccc6c5)C(=O)[C@H]3N(C(CO)C(C)C)C(=O)[C@@H]4C2C(=O)O1` (some centres not stated), for which the composite z-score is -0.854. The compound `O=C1O[C@@H](c2ccccc2)[C@@H](c2ccccc2)N2[C@@H](c3ccc(O)cc3)[C@]3(C(=O)Nc4ccc(C#CC5=CCCCC5)cc43)[C@@H](C(=O)N3CCN(c4ncccn4)CC3)[C@H]12` yielded a composite z-score of 0.333. `C[C@H]1ON(c2ccc(C(=O)OC(C)(C)C)cc2)[C@@H](c2ccc(O)cc2)[C@@H]1C(=O)N1C(=O)OC[C@@H]1c1ccccc1` returned a composite z-score of 0.465. Turning to `CCOC(=O)C[C@H]1[C@H](OC(=O)Cc2ccc3c(c2)OCO3)[C@@H](NC(=O)C2CCCCC2)c2cc(OCCCO)ccc2N1C(=O)c1ccc2ccccc2n1`, the composite z-score was found to be 0.924.

Compound `CN1C(=O)C2C=CC(C(O)c3c(F)cccc3Cl)N(Nc3ccccc3)C2C1=O` (configuration not stated) yielded a composite z-score of -0.445. In the case of `COCCCNC(=O)[C@]1(Cc2ccccc2CN=[N+]=[N-])N=C(c2ccc(OCCCO)cc2)O[C@@H]1c1ccccc1` it was -0.369; in that of `[N-]=[N+]=NCc1ccccc1C[C@@]1(C(N)=O)N=C(c2ccc(OCCCO)cc2)O[C@@H]1c1ccccc1CN=[N+]=[N-]`, 0.144; in that of `COC(=O)[C@@]1(Cc2ccc(OC)cc2)[C@H]2c3cc(C(=O)N4CCCC4)n(CCc4cc5ccccc5[nH]4)c3C[C@H]2CN1C(=O)c1ccccc1`, -0.239.

Take `COCCOC(=O)N1C(=O)[C@@]2(c3cc(C#Cc4ccc(OC)cc4)ccc31)[C@H](C(=O)NC[C@H](O)c1ccccc1)[C@H]1C(=O)O[C@H](c3ccccc3)[C@H](c3ccccc3)N1[C@@H]2c1ccc(O)cc1`: the composite z-score was 0.887. On to `C=CC[C@@]12N=C(c3ccc(OCCCO)cc3)O[C@@H]1c1ccccc1N(CCS(=O)(=O)c1ccccc1)C2=O`, for which the composite z-score worked out at 0.526. In turn, `C=CCN1C(=O)[C@]2(CC=C)N=C(c3ccc(OCCCO)cc3)O[C@@H]2c2ccccc21` returned a composite z-score of 0.503. The compound `Cc1ccc(S[C@]2(C(=O)NCC(C)C)CC(=O)N(Cc3ccccc3Cl)[C@@H]2c2ccc(CO)cc2I)cc1` had a composite z-score of -1.16. Consider `COc1ccccc1CN1C(=O)c2ccccc2[C@](Cc2ccccc2I)(C(=O)NC(C)C)[C@@H]1c1ccc(CO)cc1`, for which the composite z-score worked out at 0.242. Take `CCOc1cc(C(O)C2C=CC3C(=O)N(C4CCCCC4)C(=O)C3N2Nc2ccc(OC)cc2)ccc1O` (configuration not stated): the composite z-score was 0.208.

For the compound `COCCOC(=O)N1C(=O)[C@@]2(c3cc(C#Cc4ccc(OC)cc4)ccc31)[C@H](C(=O)N1CCCCCCC1)[C@H]1C(=O)O[C@H](c3ccccc3)[C@H](c3ccccc3)N1[C@@H]2c1ccc(O)cc1`, the composite z-score was 0.505. Compound `C=C(C(=O)CC[C@H](OC(=O)c1cccnc1)c1ccc(CO)o1)C(C)C` came in with a composite z-score of 0.584. Take `COC(=O)[C@H](Cc1ccccc1)N1CC(/C=C/C2CC2)=C[C@@H]1[C@@H](O)Cc1ccccc1`: the composite z-score turned out to be 1.04. As to `COC(=O)[C@@]1(Cc2ccc(OC)cc2)[C@H]2c3cc(C(=O)N(C)C)n(Cc4nc5ccccc5[nH]4)c3C[C@H]2CN1C(=O)c1ccccc1`, the composite z-score is -0.314. Compound `CN(C)C(=O)[C@]1(CCC(=O)OC(C)(C)C)N=C(c2ccc(OCCCO)cc2)O[C@@H]1c1ccccc1` came in with a composite z-score of 0.119. The compound `COCCOC(=O)N1C(=O)[C@@]2(c3cc(C#CC4(O)CCCCCC4)ccc31)[C@H](C(N)=O)[C@H]1C(=O)O[C@H](c3ccccc3)[C@H](c3ccccc3)N1[C@@H]2c1ccccc1OCCO` displayed a composite z-score of 0.339. The compound `Cc1ccc(S[C@]2(C(=O)NCC(F)(F)F)CC(=O)N(Cc3ccccc3)[C@@H]2c2ccc(CO)cc2)cc1` returned a composite z-score of -1.73.

For the origin of these results see PubChem BioAssay.
